The source of these data is PubChem BioAssay (EPA / NIEHS).

Each structure is given as a SMILES string. Records with an inconclusive call do not appear. Calls of active or inactive are those of the source. How the source made its calls: active means hit-call score of the fitted dose curve at least 0.9, where 1 is the maximum; inconclusive means response in the unintended direction; inactive means score below 0.9.

This assay can be described thus: ATG_M_06_TRANS: Attagene TRANS-FACTORIAL HepG2 Assay for M06 Transcription Factor (Internal Marker) (AID 2282983). Particulars: HepG2 Attagene TRANS M06 internal marker reporter. The procedure: ATG_TRANS is a cell-based, multiplexed-readout assay that uses HepG2, a human liver cell line, with measurements taken at 24 hours after chemical dosing in a 24-well plate.ATG_M_06_TRANS is one of 30 assay component(s) measured or calculated from the ATG_TRANS assay. It is designed to make measurements of mRNA induction, a form of inducible reporter, as detected with fluorescence intensity signals by Reverse transcription polymerase chain reaction (RT-PCR) and Capillary electrophoresis technology.Data from the assay component ATG_M_06_TRANS was analyzed into 1 assay endpoint. This assay endpoint, ATG_M_06_TRANS, was analyzed in the positive analysis fitting direction relative to DMSO as the negative control and baseline of activity. Using a type of inducible reporter, measures of mRNA for gain-of-signal activity can be used to understand the background control at the transcription factor-level as they relate to the gene . Furthermore, this assay endpoint can be referred to as a secondary readout, because this assay has produced multiple assay endpoints where this one serves a background control function. To generalize the intended target to other relatable targets, this assay endpoint is annotated to the background measurement intended target family, where the subfamily is internal marker.
Human liver HepG2 cells are transiently transfected with multiple reporter transcription units (MRTUs) in 6-well plates using FuGene 6 reagent (Roche; 3 ml FuGene/1 mg DNA). The MRTU constructs are regulated by a cis-regulating element (promoter). […] A major difference between the CIS and TRANS system is that in CIS activities of endogenous TFs are measured, whereas the TRANS assay evaluates changes in activities of exogenous, chimeric NR-Gal4 proteins. […] At the end of 24 hour incubation, total RNA was isolated using TriZol reagent (Invitrogen). The isolated RNA is then reverse-transcribed using oligo(dT) primer and Mo-MLV reverse transcriptase (Invitrogen) with DNAse I (Ambion) treatment for 30 min. The one-tenth of the produced cDNA was amplified by PCR using Taq DNA polymerase (Invitrogen) and two reporter sequence-specific primers. The PCR products were fluorescently labeled by primer extension with 6-arboxyfluorescein (6-FAM) 5'-labeled reporter sequence-specific primer (2 min at 95 C, 20 s at 68 C and 10 min at 72 C) and these products were digested with 5U of HpaI (New England Biolabs) for 2h at 37 C. The fragments were purified using Qiaquick PCR columns (Qiagen), analyzed on an ABI 3130xL genetic analyzer (Applied Biosystems) with peak positions identified by using a set of X-rhodamine (ROX)-labeled MapMarker1000 molecular weight standards (BioVentures). The raw capillary electrophoresis data was processed using Attagraph software (Attagene).
Take `O=C(O)CCCOc1ccc(Cl)cc1Cl`: the outcome was inactive. On to `COc1nn(CSP(=S)(OC)OC)c(=O)s1`, for which the compound was called inactive. In the case of `C[C@H]1[C@H](c2ccc(Cl)cc2)SC(=O)N1C(=O)NC1CCCCC1`, the result was inactive. In the case of `O=S(=O)(O)C(F)(F)C(F)(F)C(F)(F)C(F)(F)C(F)(F)C(F)(F)C(F)(F)C(F)(F)F`, the result was inactive. With `CNC(=O)CSP(=S)(OC)OC`, the outcome was inactive. Consider `CC1(C)C(C=C(Cl)Cl)C1C(=O)OC(C#N)c1ccc(F)c(Oc2ccccc2)c1` (centres undefined), for which the outcome was inactive.

Regarding `Cc1cc(C)nc(NC(=O)NS(=O)(=O)c2ccccc2C(=O)OC2COC2)n1`, the result was inactive.

For the compound `CCc1ccc(C(=O)NN(C(=O)c2cc(C)cc(C)c2)C(C)(C)C)cc1`, the compound was called inactive. The result for `ClC1C(Cl)C(Cl)C(Cl)C(Cl)C1Cl` (centres undefined) reads “inactive”; that for `CC(C)(C)C(O)/C(=C\c1ccc(Cl)cc1Cl)n1cncn1` (centres undefined), “inactive”. The result for `COP(=S)(OC)Oc1ccc(SC)c(C)c1` reads “inactive”; that for `CCC(C)(NC(=O)c1cc(Cl)c(C)c(Cl)c1)C(=O)CCl` (centres undefined), “inactive”.

In the case of `COC(=O)c1ccccc1CS(=O)(=O)NC(=O)Nc1nc(OC)cc(OC)n1`, the compound was called inactive. Turning to `CCS(=O)(=O)c1cccnc1S(=O)(=O)NC(=O)Nc1nc(OC)cc(OC)n1`, the compound was classed as inactive. Turning to `COC(=O)c1ccccc1S(=O)(=O)NC(=O)N(C)c1nc(C)nc(OC)n1`, the call was inactive. On to `CNC(=O)/C=C(\C)OP(=O)(OC)OC`, for which the call was inactive. `Oc1cc(Cl)ccc1Oc1ccc(Cl)cc1Cl`: the result was inactive.

Take `CN1CSC(=S)N(C)C1`: the compound was called inactive.

For `COP(=S)(OC)Oc1ccc([N+](=O)[O-])cc1`, the result was inactive. In the case of `CC(C)(C)C(O)C(Oc1ccc(Cl)cc1)n1cncn1` (centres undefined), the compound was classed as inactive. On to `O=C(NC(=O)c1c(F)cccc1F)Nc1ccc(OC(F)(F)C(F)OC(F)(F)F)c(Cl)c1` (centres undefined), for which the compound was classed as inactive. Regarding `CCCN(CCC)c1c([N+](=O)[O-])cc(C(F)(F)F)cc1[N+](=O)[O-]`, the call was inactive. Consider `CNC(=O)Oc1cccc(N=CN(C)C)c1`, for which the call was inactive. With `O=S1OCC2C(CO1)C1(Cl)C(Cl)=C(Cl)C2(Cl)C1(Cl)Cl` (centres undefined), the result was inactive. On to `[2H]C1([2H])[n+]2ccccc2-c2cccc[n+]2C1([2H])[2H]`, for which the call was inactive. In the case of `Cc1[nH]c(=O)n(C(C)(C)C)c(=O)c1Cl`, the outcome was inactive.

On to `N#CN`, for which the call was inactive. In the case of `Oc1ccc(Cl)cc1Cc1ccccc1`, the compound was classed as inactive. For the compound `COC(=O)c1ccccc1S(=O)(=O)NC(=O)Nc1nc(C)nc(OC)n1`, the result was inactive. For the compound `O=C(O)COc1ccc(Cl)cc1Cl`, the outcome was inactive. Turning to `O=C(O)C(F)(F)C(F)(F)C(F)(F)C(F)(F)C(F)(F)C(F)(F)C(F)(F)F`, the result was inactive.

For `CCCN(CCOc1c(Cl)cc(Cl)cc1Cl)C(=O)n1ccnc1`, the compound was called inactive. As to `CC(C)OC(=O)Nc1cccc(Cl)c1`, the compound was classed as inactive. On to `COP(=O)(OC)OC=C(Cl)Cl`, for which the outcome was inactive.
